Source: PubChem (National Center for Advancing Translational Sciences (NCATS))
An excerpt weighted towards active compounds, which were near 13% of everything screened.
Pf growth 96h – Primary qHTS for delayed death inhibitors of the malarial parasite plastid, 96 hour incubation; P. falciparum luciferase reporter growth, 96 h; actives 6.9% (n = 320,000); Potency, µM (series often up to 28.7 µM), hits mostly inhibitors
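P. falciparum expressing integrated firefly luciferase grown in erythrocytes (2% hematocrit, 0.05% parasitemia final) with compounds for 96 hours at 37 C, 5% CO2. Growth inhibition read as loss of luminescence after adding luciferase detection reagent.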
Pf growth 48h – Primary qHTS for delayed death inhibitors of the malarial parasite plastid, 48 hour incubation; actives 5.9% (n = 310,000); Potency, µM (top dose mostly 28.7 µM), most hits filed as inhibitors; P. falciparum luciferase growth in erythrocytes, 48 h
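Firefly luciferase activity from engineered P. falciparum reports growth; inhibitors lower the luminescent signal. Cultures contained 2% hematocrit erythrocytes at 0.1% final parasitemia.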
HCV inhibitor – qHTS Assay for Inhibitors of Hepatitis C Virus (HCV); Huh7.5.1 HCVcc-Cre infection, luciferase reporter, 44 h; Potency, µM (top dose mostly 41.8 µM), most hits filed as inhibitors; actives 3.4% (n = 340,000); AID 651820, 2012
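Cells seeded at 1,000/well and cultured 4 h, then compounds added followed by HCVcc-Cre virus (~0.5 moi). After 44 h further culture, luciferase substrate was added, plates held 15 min at room temperature, and luminescence read for 15 sec.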
HCMV antiviral – qHTS Assay for inhibitors of the human cytomegalovirus (HCMV); actives 4.5% (n = 410,000); activity change, negative = inhibition, % at 57.5 µM; AID 1259415, 2018; HFF cells, HCMV-luciferase reporter, 72 h; stronger effect = lower value; in the data active means activity change below about -60%; inconclusive means no clear call, values can overlap the other calls; inactive means above about -39%
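Two-dose cell screen: HFF monolayers treated with compounds and infected with luciferase-expressing HCMV at 1 PFU/cell, 72 h at 37C, then lysed for luciferase measurement.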
Numbers stand for hits; . = inactive; ? = inconclusive; / = no result given; ! = a repeat was not active. Unless noted, the call rests on the fitted dose curve; in most records, active means well fitted inhibition curve with a large enough effect; inconclusive means small, poorly fitted or top-dose-only effect, or another doubt; inactive means no such curve, though single readings can be large or run the other way.

SMILES	Pf growth 96h	Pf growth 48h	HCV inhibitor	HCMV antiviral
C[C@H]1[C@@H](NS(=O)(=O)c2ccc(C#N)cc2)CC[C@@]23CCCN2C(=O)CCC[C@@H]13	/	/	/	.
CCOC(=O)C1=C(c2ccccc2)NC(=O)NC1c1cc(Cl)c(O)c(OC)c1 (configuration not stated)	.	.	.	.
Cn1nnnc1Sc1ncnc2scc(-c3ccc[nH]3)c12	?	10µM	/	-98
O=c1c(N2CCCCC2)csc2ccc(F)cc12	/	/	/	.
Cc1cc(C(C)c2ccccc2)c(O)c(CN2CCOCC2)c1C (configuration not stated)	.	1.9µM	.	.
Nc1nc(-c2ccc(Oc3ccccc3)cc2)cs1	?	.	10µM	.
COc1ccc(OCCn2c(C)nc3ccccc32)cc1	/	/	/	.
CC(C)[C@H](N[C@@H](C)c1ccccc1)c1c(O)ccc2ccccc12	?	2.9µM	.	.
CC1=NN(C(N)=S)C(=O)C1N=Nc1c(C)cc(C)cc1C (configuration not stated)	4.15µM	/	.	.
O=C(CN1CCN(c2ccccn2)CC1)Nc1ccccc1F	?	.	.	.
COc1ccc(C2C(C(=O)/C=C/c3ccco3)=C(O)C(=O)N2CCN2CCOCC2)cc1 (configuration not stated)	.	?	11µM	.
COc1cccc(NC(=O)c2c(C)oc3nc(C)nc(N4CCCC4)c23)c1	/	/	/	.
CC(C)[C@H](NC(=O)c1ccccc1Cl)C(=O)Nc1nc(-c2ccccn2)cs1	?	9.3µM	?	-83
COCCNc1ccc2cc(S(=O)(=O)N3CCCCC3)ccc2n1	/	/	/	.
COc1ccc(NC(=O)C2CCN(C3=NS(=O)(=O)C(c4ccc(C)c(C)c4)=C3C)CC2)cc1OC	/	/	/	.
CSc1ncc(Cl)c(C(=O)Nc2ccc(C)c(C)c2)n1	.	.	?	.
COC(=O)c1[nH]c2ccc(F)cc2c1NC(=O)CCN1CCN(C(=O)c2ccco2)CC1	?	.	/	.
COC1OC(COCc2ccccc2)C2OC(C)(C)OC2C1O (configuration not stated)	/	/	/	.
O=C(Cn1c(=O)nc(-c2ccccc2)c2ccccc21)NCCc1ccccc1	/	/	/	.
C[C@@H](C(=O)Nc1ccc2c(c1)OCCO2)n1c(=O)[nH]c2ccccc2c1=O	.	.	.	-70
Cc1cccc(C)c1NC(=O)C(=O)NCC(c1ccc2c(c1)OCO2)N1CCOCC1 (configuration not stated)	/	/	/	.
Cc1ccc2nc(-c3ccsc3)c(Nc3ccccc3C)n2c1	/	/	/	.
CN(C(=O)c1cccc(NC(=O)Cc2ccc(NC(=O)C3CCCN(C(=O)C4CCCC4)C3)cc2)c1)C1CCCC1 (configuration not stated)	/	/	10µM	.
O=c1c(-c2ccc(Cl)cc2)c[nH]n1-c1ccccc1	13µM	8.3µM	.	.
CCC(Nc1ccc(-c2nc(-c3ccccn3)no2)cc1[N+](=O)[O-])c1ccccc1 (configuration not stated)	/	/	/	.
SMILES	Pf growth 96h	Pf growth 48h	HCV inhibitor	HCMV antiviral
CCN(CC)CCNC(=O)C1CCN(S(=O)(=O)c2c(C)noc2/C=C/c2ccccc2F)CC1	?	?	5.62µM	-77.7!
FC(F)(F)c1cccc(-c2nnc(-c3ccccc3)c(N3CCOCC3)n2)c1	?	?	10µM	.
CCCOc1ccc(CCc2n[nH]c(=S)n2-c2ccccc2)cc1	.	.	.	.
COc1ccc(CCNC(=O)c2cn(C)c3ccc(S(=O)(=O)N4CCOCC4)cc3c2=O)cc1OC	.	13µM	.	.
Cc1ccc(S(=O)(=O)N2CCC(C(=O)Nc3ccccc3N3CCCCC3)CC2)cc1C	?	?	?	.
CCn1cc(CN2CCC(C(=O)Nc3ccc(Oc4cccnc4)cc3)CC2)cn1	.	13µM	/	?
COC(=O)[C@]12CCCCC=C1N(Cc1cccc3ccccc13)C(=O)[C@H](CC(=O)NCC13CC4CC(CC(C4)C1)C3)C2	/	/	/	-85
O=C1CN(C(=O)COc2ccc(Br)cc2Br)c2ccccc2N1	?	.	.	.
Cc1ccc(NC2c3ncccc3C(=O)N2C2CCCCC2)cc1C (configuration not stated)	.	10.4µM	.	.
CCc1ccc(NC(=O)CSc2ccc(-c3sc(C)nc3C)nn2)cc1	?	.	11µM	.
CN1C=CC(=CC=C2C=CC(=O)C=C2)C=C1	1.9µM	4.7µM	?	.
CCCCOCCCNC(=O)C1CCCCC1	8.3µM	.	.	.
